Laboratory results: ChEMBL document CHEMBL3988442, “University of Dundee, Small-Polar-MMV Screening Library” (2021)

Target: AMP-activated protein kinase, AMPK (Homo sapiens) (UniProt P54646+O43741+P54619+Q9UGJ0+Q9Y478+Q13131+Q9UGI9)
Assay: AMP-dependent Kinase enzyme assay. An in vitro enzyme assay that detects ADP turnover that is directly proportional to AMPK activity. This uses naive AMPK that is activated during the assay with MK-8722
Format: functional
Design: scale not given: direction of the effect not stated beside the values
Conditions: 30 µM

| SMILES | Percent Effect [%] |
| --- | --- |
| Cn1c(Cn2ccnc2)nnc1C1CCN(C(=O)C2(C)CC2)CC1 | -0.77 |
| O=C(c1cnn(-c2ccccc2F)c1)N1CCN(CCO)CC1 | -3.7 |
| O=C(NCCCn1cccn1)C1(c2ccc(Br)cc2)CC1 | 12.9 |
| COCCC(=O)N1CCC2(CN(Cc3ccc(OC)c(F)c3)C2)C1 | -3.76 |
| O=C(c1cccc(S(=O)(=O)NCCCc2ccco2)c1)N1CCOCC1 | 6.53 |
| CC(=O)N1CCN(Cc2csc(-c3cnn(C)c3)n2)CC1 | -1.26 |
| Cc1cnn(CCNCC(=O)NCc2ccccc2)c1 | -2.33 |
| CCCc1cc(NC2CCc3ncnn3C2)n2ncnc2n1 (stereo not given) | 7.3 |
| CC(C)Sc1ncccc1C(=O)NCc1ccc(CS(C)(=O)=O)cc1 | 0.323 |
| CCc1nnc2n1CCN(Cc1ccc3c(c1)OCCO3)C2 | -5.31 |
| Cc1ccc(CN2CC[C@H]3OCC[C@@H](C(=O)NC4CC4)[C@@H]3C2)o1 | -20.2 |
| Cc1nc(C)n(C2CCCN(C(=O)CCc3ccncc3)C2)n1 (stereo not given) | 0.169 |
| CCOC[C@H]1CC[C@H]2[C@H](CCN2C(=O)c2ccncc2F)O1 | 3.1 |
| Cc1ccc(C(=O)NCC2(O)CCOCC2)cc1Br | 0.131 |
| N#Cc1cn(C2CC2)c(=O)n(CC(O)c2ccc(OC(F)F)cc2)c1=O (stereo not given) | -4.7 |
| O=C(CCc1nc2cccnc2[nH]1)Nc1cccnc1 | -1.32 |
| c1cnnc(NCC2CN(Cc3cccc4c3OCCO4)CCO2)c1 (stereo not given) | 2.26 |
| Cc1cc(N2CCN(Cc3ccc(-c4cc[nH]n4)o3)CC2)cc(C)n1 | -25.4 |
| COc1ccnc(N2CCN(C(=O)CN3CCCC3=O)CC2)n1 | -5.08 |
| N#Cc1ccnc(N2CCN(Cc3cccc(F)c3)CC2)c1 | -3.8 |

| SMILES | Percent Effect [%] |
| --- | --- |
| O=C(C(CNCc1ccsc1)c1ccccc1)N1CCOCC1 (stereo not given) | -2.02 |
| O=C(CCOc1cccc(F)c1)N1CCCC(n2cncn2)C1 (stereo not given) | 7.42 |
| Cc1nc(C)n(CC2CCCCN2CCCS(=O)(=O)N(C)C)n1 (stereo not given) | -12.4 |
| CCOC(C)c1nc(CN2CCNCC2)cs1 (stereo not given) | -1.11 |
| CC1CCCN(CCNC(=O)c2cncnc2C(C)C)C1 (stereo not given) | -1.93 |
| CC(C)NC(=O)c1sccc1N(C)S(=O)(=O)c1ccc(Cl)cc1 | 10.6 |
| Cc1cc(C)n(C2CCCN(C(=O)c3cnc4onc(C)c4c3)C2)n1 (stereo not given) | 2.66 |
| O=C(CCc1nc2cccnc2[nH]1)NCc1cccnc1 | -5.37 |
| CSCCC(=O)N1CCCC1c1ccsc1 (stereo not given) | 0.426 |
| COc1c(C)cnc(CSc2nnc(C)s2)c1C | -1.7 |
| CCOc1cc(C)nc(N2CCN(C(=O)c3ccc[nH]3)CC2)n1 | 1.91 |
| CC(C)NC(=O)N1CCC(n2ccc(C(F)(F)F)n2)CC1 | -3.52 |
| CC(C)c1nnc2n1CCN(CCCS(=O)(=O)c1ccccc1)C2 | 4.29 |
| Cc1cnn(CC2CN(Cc3nnc(C4CC4)o3)CCO2)c1 (stereo not given) | 87.3 |
| CC(NC(=O)NCCCNS(C)(=O)=O)c1ccncc1 (stereo not given) | 4.73 |
| CS(=O)(=O)CCC(=O)NC1(c2cccc(Br)c2)CC1 | -4.94 |
| Cc1cc(CN2CCN(C(=O)c3sccc3C(C)C)CC2)no1 | 4.01 |
| CC(=O)Nc1ccc(-n2ccc3nc(N4CCCC4)ncc3c2=O)cc1 | 1.45 |
| Cc1nc(C)n(CC2CCCN2CCc2cccs2)n1 (stereo not given) | 3.79 |
| Cc1nn(C)c(C)c1C1CCCN1C(=O)c1ccc(CN(C)C)cc1 (stereo not given) | 2.25 |

Target: Sialic acid-binding Ig-like lectin 9 (Homo sapiens) (UniProt Q9Y336)
Sequence (Q9Y336 whole entry): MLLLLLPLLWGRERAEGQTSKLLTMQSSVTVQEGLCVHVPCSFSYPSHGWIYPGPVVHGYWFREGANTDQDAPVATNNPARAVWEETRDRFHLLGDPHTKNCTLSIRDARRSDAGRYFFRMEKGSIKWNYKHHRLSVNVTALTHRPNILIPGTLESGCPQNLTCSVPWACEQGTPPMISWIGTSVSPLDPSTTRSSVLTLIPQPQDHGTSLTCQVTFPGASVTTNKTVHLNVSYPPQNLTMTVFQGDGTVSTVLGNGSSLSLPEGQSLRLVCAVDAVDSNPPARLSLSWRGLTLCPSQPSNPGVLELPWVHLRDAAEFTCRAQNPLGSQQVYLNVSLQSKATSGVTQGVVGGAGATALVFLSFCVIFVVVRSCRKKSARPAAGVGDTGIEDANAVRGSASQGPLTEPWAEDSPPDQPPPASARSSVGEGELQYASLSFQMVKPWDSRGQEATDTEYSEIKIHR
Assay: Hs-Siglec9 ALPHAscreen SOP 20170721
Design: scale not given: direction of the effect not stated beside the values
Conditions: 10 µM

| SMILES | Percent Effect [%] |
| --- | --- |
| Cn1c(Cn2ccnc2)nnc1C1CCN(C(=O)C2(C)CC2)CC1 | 4.51 |
| O=C(c1cnn(-c2ccccc2F)c1)N1CCN(CCO)CC1 | 3.26 |
| O=C(NCCCn1cccn1)C1(c2ccc(Br)cc2)CC1 | -1.49 |
| COCCC(=O)N1CCC2(CN(Cc3ccc(OC)c(F)c3)C2)C1 | 8.62 |
| O=C(c1cccc(S(=O)(=O)NCCCc2ccco2)c1)N1CCOCC1 | -4.06 |
| CC(=O)N1CCN(Cc2csc(-c3cnn(C)c3)n2)CC1 | 6.08 |
| Cc1cnn(CCNCC(=O)NCc2ccccc2)c1 | 11.4 |
| CCCc1cc(NC2CCc3ncnn3C2)n2ncnc2n1 (stereo not given) | -5.57 |
| CC(C)Sc1ncccc1C(=O)NCc1ccc(CS(C)(=O)=O)cc1 | -3.32 |
| CCc1nnc2n1CCN(Cc1ccc3c(c1)OCCO3)C2 | -8.03 |
| Cc1ccc(CN2CC[C@H]3OCC[C@@H](C(=O)NC4CC4)[C@@H]3C2)o1 | -9.85 |
| Cc1nc(C)n(C2CCCN(C(=O)CCc3ccncc3)C2)n1 (stereo not given) | 8.78 |
| CCOC[C@H]1CC[C@H]2[C@H](CCN2C(=O)c2ccncc2F)O1 | -3.88 |
| Cc1ccc(C(=O)NCC2(O)CCOCC2)cc1Br | 12.8 |
| N#Cc1cn(C2CC2)c(=O)n(CC(O)c2ccc(OC(F)F)cc2)c1=O (stereo not given) | 7.1 |
| O=C(CCc1nc2cccnc2[nH]1)Nc1cccnc1 | 1.96 |
| c1cnnc(NCC2CN(Cc3cccc4c3OCCO4)CCO2)c1 (stereo not given) | 4.61 |
| Cc1cc(N2CCN(Cc3ccc(-c4cc[nH]n4)o3)CC2)cc(C)n1 | 33.9 |
| COc1ccnc(N2CCN(C(=O)CN3CCCC3=O)CC2)n1 | -0.685 |
| N#Cc1ccnc(N2CCN(Cc3cccc(F)c3)CC2)c1 | 19.9 |

| SMILES | Percent Effect [%] |
| --- | --- |
| O=C(C(CNCc1ccsc1)c1ccccc1)N1CCOCC1 (stereo not given) | 3.85 |
| O=C(CCOc1cccc(F)c1)N1CCCC(n2cncn2)C1 (stereo not given) | 3.23 |
| Cc1nc(C)n(CC2CCCCN2CCCS(=O)(=O)N(C)C)n1 (stereo not given) | 5.89 |
| CCOC(C)c1nc(CN2CCNCC2)cs1 (stereo not given) | 0.0763 |
| CC1CCCN(CCNC(=O)c2cncnc2C(C)C)C1 (stereo not given) | -5.17 |
| CC(C)NC(=O)c1sccc1N(C)S(=O)(=O)c1ccc(Cl)cc1 | -13 |
| Cc1cc(C)n(C2CCCN(C(=O)c3cnc4onc(C)c4c3)C2)n1 (stereo not given) | 12.3 |
| O=C(CCc1nc2cccnc2[nH]1)NCc1cccnc1 | 0.97 |
| CSCCC(=O)N1CCCC1c1ccsc1 (stereo not given) | -10.9 |
| COc1c(C)cnc(CSc2nnc(C)s2)c1C | 12.8 |
| CCOc1cc(C)nc(N2CCN(C(=O)c3ccc[nH]3)CC2)n1 | 13.3 |
| CC(C)NC(=O)N1CCC(n2ccc(C(F)(F)F)n2)CC1 | -4.66 |
| CC(C)c1nnc2n1CCN(CCCS(=O)(=O)c1ccccc1)C2 | 7.26 |
| Cc1cnn(CC2CN(Cc3nnc(C4CC4)o3)CCO2)c1 (stereo not given) | 7.35 |
| CC(NC(=O)NCCCNS(C)(=O)=O)c1ccncc1 (stereo not given) | 0.18 |
| CS(=O)(=O)CCC(=O)NC1(c2cccc(Br)c2)CC1 | 18.2 |
| Cc1cc(CN2CCN(C(=O)c3sccc3C(C)C)CC2)no1 | 0.935 |
| CC(=O)Nc1ccc(-n2ccc3nc(N4CCCC4)ncc3c2=O)cc1 | 1.82 |
| Cc1nc(C)n(CC2CCCN2CCc2cccs2)n1 (stereo not given) | -4.64 |
| Cc1nn(C)c(C)c1C1CCCN1C(=O)c1ccc(CN(C)C)cc1 (stereo not given) | -4.88 |
